Screening results as filed in PubChem.
FLuc modulator = firefly luciferase modulation, counter-screen for miR-21 project; P08659; purified FLuc, Km substrates, luminescence inhibition; Potency, µM (titrated, usually from 57.5 µM), for the others: top-dose activity change, negative = inhibition, usual class: inhibitors; 360,000 compounds, 6.9% hits; AID 588342;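 also: plate controls were vehicle for no effect and reference inhibitor for full effect; nearly all actives have a fitted effect of over 55% in size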
Target sequence (P08659 whole entry, looked up): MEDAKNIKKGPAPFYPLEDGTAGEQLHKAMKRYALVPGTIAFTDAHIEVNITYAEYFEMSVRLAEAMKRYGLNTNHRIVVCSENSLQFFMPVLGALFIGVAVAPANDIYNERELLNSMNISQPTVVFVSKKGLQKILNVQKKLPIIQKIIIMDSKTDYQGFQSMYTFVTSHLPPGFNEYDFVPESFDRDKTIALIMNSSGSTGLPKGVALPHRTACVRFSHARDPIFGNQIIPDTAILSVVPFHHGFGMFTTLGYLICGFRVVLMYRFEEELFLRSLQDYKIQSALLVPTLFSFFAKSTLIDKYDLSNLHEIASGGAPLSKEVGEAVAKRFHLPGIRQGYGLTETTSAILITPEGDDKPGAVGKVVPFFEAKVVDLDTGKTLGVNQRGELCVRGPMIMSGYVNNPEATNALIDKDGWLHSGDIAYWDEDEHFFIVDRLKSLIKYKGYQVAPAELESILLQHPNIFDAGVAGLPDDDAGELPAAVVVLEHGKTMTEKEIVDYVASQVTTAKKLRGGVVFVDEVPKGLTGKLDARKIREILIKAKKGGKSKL
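Purified P. pyralis luciferase (10nM final) with 10uM D-luciferin and 10uM ATP (Km levels) in 50mM Tris acetate pH 7.5, 10mM Mg acetate, 0.01% Tween-20, 0.05% BSA; qHTS 6-point titration, ~60 µM downward; luminescence read.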
SMN2 splice enh = enhancers of SMN2 splice variant expression. 210,000 compounds, 2.8% hits. HEK293 SMN2-luciferase splicing reporter, luminescence, 30-36 h. Potency, µM (series often up to 46.1 µM), for inactives: top-dose activity change, positive = activation, usual class: activators; also: % of control where 0% means no effect; nearly all actives have a fitted effect of over 55% in size
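qHTS luciferase splicing reporter: luminescence rises when SMN2 exon 7 is included in transfected HEK293 cells. Compound exposure lasted 30-36 h at 37C, with 4.5 mM final sodium butyrate as control, followed by a ONE-Glo read.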
Rab9 promoter act = activates the Rab9 promoter | Huh7 Rab9 promoter-luciferase reporter, luminescence, 24 h | 320,000 compounds, 2.8% hits | Potency, µM (highest dose often 9.22 µM), inactives show at the top dose activation, negative = inhibition, hits mostly activators; also: % of control where 0% means no effect; nearly all actives have a fitted effect of over 60% in size
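Promoter activation is measured as luciferase luminescence in Huh7 cells stably transfected with a Rab9 promoter–luciferase construct, following 24 h compound exposure at 37 °C and 10 min reagent incubation at ambient temperature.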
ELG1 DNA repair = blocks ELG1-dependent DNA repair in HEK293T cells; HEK293T ELG1-luciferase reporter, luminescence, 16 h; DNA damage induced by 5-fluorouridine; Potency, µM (highest dose often 46.1 µM), without a hit: top-dose activity change, negative = inhibition, actives largely listed as inhibitors; 330,000 compounds, 2.3% hits; also: % is scaled to controls: 0 for no effect and ±100 for the full control effect; nearly all actives have a fitted effect of over 55% in size
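In this reporter screen, reduction of luminescence relative to DMSO vehicle indicated activity. Compounds and 5-fluorouridine were added together to 2,000 cells per well, incubated for 16 hr at 37 °C, then developed with ONE-Glo.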
ELG1 genotoxic = genotoxicity induction in ELG1-luciferase HEK293T cells; HEK293T ELG1-luciferase reporter, luminescence, 16 h; 330,000 compounds, 1.3% hits; Potency, µM (series often up to 46 µM), without a hit: at the top dose activity change, positive = activation, actives largely listed as activators; AID 504466; also: % of control where 0% means no effect; nearly all actives have a fitted effect of over 60% in size
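After overnight (16 hr) compound treatment at 37 °C, ELG1-luciferase HEK293T cells were lysed with ONE-Glo; luminescence quantified 30 min later at room temperature.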
NPC1 prom act = activators of NPC1 promoter | Huh7 NPC1 promoter luciferase reporter, 24 h | Potency, µM (top dose mostly 9.22 µM), without a hit: top-dose activation, most hits filed as activators | 320,000 compounds, 2.4% hits; also: % of control where 0% means no effect; nearly all actives have a fitted effect of over 60% in size
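Stable NPC1-promoter luciferase Huh7 line; cpd (DMSO) 24 h, 37 °C, 5% CO2; Amplite luciferase reagent 10 min RT; luminescence readout. qHTS format.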
* = called active by the depositor; ? = inconclusive; / = no result given. Only some compounds are listed: those with a hit (about 9.3% of all), similar ones and a draw of the others. Calls follow the shape of the dose curve; as a rule, active = well fitted curve in the direction sought with a large enough effect; inconclusive = small, poorly fitted or top-dose-only effect, or another doubt; inactive = no such curve, though single readings can be large; an effect the other way counts as inactive or inconclusive. Potency is read from the fitted curve at half-maximal effect.

SMILES	FLuc modulator	SMN2 splice enh	Rab9 promoter act	ELG1 DNA repair	ELG1 genotoxic	NPC1 prom act
Cc1cccc(CS(=O)(=O)Cc2ccc(C(=O)NCc3ccc(F)cc3)o2)c1	-7%	/	/	/	/	/
O=C(Nc1ccccc1C(=O)NCC1CCCO1)c1ccccc1 (configuration not stated)	-12%	4%	-7%	1%	0%	-4%
COc1ccc(C(C(=O)Nc2ccc(C(C)C)cc2)N(C)C(=O)Cc2cccs2)cc1 (configuration not stated)	1%	5%	/	/	/	/
COC(=O)c1c(C(=O)OC)c2cc(C(=O)c3ccccc3)ccn2c1Cl	?	-56%	6%	26µM*	-1%	1%
COc1ccc(C(=O)COC(=O)c2nn(C)cc2Cl)cc1	17µM*	/	22%	?	?	24%
Cc1cccc(NC(=O)/C(C#N)=C/c2ccc(F)cc2)n1	5.4µM*	/	0%	-6%	-8%	2%
CNC(=S)NNC(=O)c1sc(-c2cc(C)on2)nc1C	17µM*	/	-1%	17%	1%	-4%
Cc1cccc(C)c1OCc1cc(C(=O)N2CCN(c3ccc(F)cc3)CC2)no1	3.4µM*	/	1.1µM*	?	?	0.63µM*
O=c1[nH]c(Cc2ccccc2)nc2c1oc1ccccc12	-6%	3%	14%	1%	2%	1%
C=CCC[C@H](Cc1ccc(F)cc1)C(=O)OC[C@@H](Cc1c[nH]c2ccccc12)NC(=O)[C@H](CC=C)CC(=O)N(CCO)Cc1ccccc1	/	/	/	16µM*	-13%	/
O=C(O/N=C1/CCCc2occc21)c1ccccc1	2.1µM*	-7%	0%	30%	2%	-5%
CCN(CC)C(=O)COc1ccc(N(C)S(=O)(=O)c2ccc(NC(C)=O)cc2)cc1	-1%	/	-2%	?	0%	0%
CNC(=O)CSc1ncnc2c1cnn2-c1ccccc1	?	-15%	?	?	12%	15%
COc1ccc(CCn2c(SCC(=O)Nc3cc(C)on3)nc3ccsc3c2=O)cc1OC	-6%	0%	4%	10µM*	2%	-2%
Cc1cc(C)cc(Nc2nc(-c3ccc(S(=O)(=O)N4CCCC4)cc3)cs2)c1	2%	-53%	-8%	23µM*	-14%	-10%
O=C(Nc1ccccc1)O[C@@H]1C[C@H]2CCC(=O)N3CC[C@@H](C1)[C@@H]23	21µM*	/	?	?	?	?
Cc1cc2ccccc2nc1SCC(=O)N1CCCC1	4%	-15%	-2%	0%	-1%	-5%
Cc1ccccc1C(=O)Nc1ccc(Br)c(C)n1	24µM*	80%	?	?	12µM*	?
Clc1ccc(-c2nnc3n2CCCCC3)cc1	-1%	9%	-9%	10%	2%	0%
O=C(O)CCC(=O)NNC(=O)c1ccc([N+](=O)[O-])cc1	-2%	/	-4%	-3%	0%	0%
CCOC(=O)C1CCCN(c2ncnc3c2cnn3-c2ccc(OC)cc2)C1 (configuration not stated)	?	11µM*	?	?	5.2µM*	?
COc1ccccc1C(=O)OCC(=O)NC(=O)NC1CCCC1	3%	/	0%	18%	0%	0%
CCOc1ccc(NC(=O)c2nsc(Cl)c2Cl)cc1	4.8µM*	/	1.4µM*	?	4.6µM*	2.2µM*
Cc1nn(-c2ccccc2)c2sc(C(=O)OC3CCOC3=O)cc12 (configuration not stated)	15µM*	9%	-1%	15%	2%	3%
C/C(=N\OC(=O)c1cccc(C(F)(F)F)c1)c1sc(-c2ccccc2)nc1C	5%	25µM*	4µM*	?	3%	3.5µM*
c1ccc(OCc2nc(-c3ccccc3)no2)cc1	27µM*	?	?	?	15µM*	?
COc1ccc(N=[N+]([O-])c2ccc(OC)cc2)cc1	/	7.1µM*	/	/	/	/
Cc1cc(=O)n2nc(N3CCCC3C(=O)Nc3cccc(Cl)c3C)sc2n1 (configuration not stated)	7%	/	-2%	3%	4%	-3%
